The results in this text go back to PubChem BioAssay AID1942 (Johns Hopkins Ion Channel Center, 2009).

Among all 2,400 compounds or so, about 580 (24%) were called active.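 Rule for the calls: active = activity change at or above the mean plus 3 SD of buffer wells without dofetilide, per plate; inactive = the rest.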 These entries were drawn from the full list.

The target in this test is Potassium voltage-gated channel subfamily KQT member 2 (Rattus norvegicus) (UniProt O88943). Kind of test: KCNQ2 potentiation in CHO cells – cell-based, FluxOR thallium flux, counter-screen for hERG block protector project, confirmation (AID 1942).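 Note: normalized value minus buffer-control mean plus three SD of buffer wells.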 The conditions noted are these: FluxOR thallium flux fluorescence, at 10 µM, hits give high values.
Sequence of Potassium voltage-gated channel subfamily KQT member 2 (Rattus norvegicus) (O88943 whole entry, looked up): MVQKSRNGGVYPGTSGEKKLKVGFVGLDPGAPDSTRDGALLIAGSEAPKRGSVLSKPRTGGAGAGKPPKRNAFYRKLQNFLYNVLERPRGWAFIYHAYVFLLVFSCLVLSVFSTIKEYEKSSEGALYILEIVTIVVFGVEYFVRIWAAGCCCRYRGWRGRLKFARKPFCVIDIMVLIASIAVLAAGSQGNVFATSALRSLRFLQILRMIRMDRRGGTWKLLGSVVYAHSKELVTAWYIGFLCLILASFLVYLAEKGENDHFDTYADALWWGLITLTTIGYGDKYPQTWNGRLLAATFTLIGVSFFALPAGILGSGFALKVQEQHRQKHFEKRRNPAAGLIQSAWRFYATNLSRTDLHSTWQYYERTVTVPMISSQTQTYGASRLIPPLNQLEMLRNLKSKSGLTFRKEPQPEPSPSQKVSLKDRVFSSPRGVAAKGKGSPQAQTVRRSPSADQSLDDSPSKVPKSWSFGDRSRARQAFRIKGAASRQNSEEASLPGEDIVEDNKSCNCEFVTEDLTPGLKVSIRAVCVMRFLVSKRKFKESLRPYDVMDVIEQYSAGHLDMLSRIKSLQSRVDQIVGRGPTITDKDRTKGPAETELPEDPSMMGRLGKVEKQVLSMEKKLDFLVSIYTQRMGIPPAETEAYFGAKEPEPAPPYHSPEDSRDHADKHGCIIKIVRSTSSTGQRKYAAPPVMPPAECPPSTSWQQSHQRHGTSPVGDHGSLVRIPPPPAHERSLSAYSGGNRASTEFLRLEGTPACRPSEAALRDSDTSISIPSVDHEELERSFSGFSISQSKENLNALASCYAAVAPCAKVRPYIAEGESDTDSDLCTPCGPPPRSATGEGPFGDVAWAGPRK
Take `Cc1cc(=S)[nH]c2c(C)cccc12`: the activity change, less the hit threshold is -3.9% (inactive). `Nn1c(SCC(=O)Nc2ccc(F)cc2)nnc1C1CCCCC1`: the activity change, less the hit threshold was -23.5% (inactive).

With `CC(=O)Oc1c(-c2ccc(Br)o2)oc2ccccc2c1=O`, the activity change, less the hit threshold was 99.4% (active). The same measure for `CCOC(=O)C1CCCCN1Cc1ccc(F)cc1` (centres undefined): 4.5% (active). The same measure for `Cc1ccc(C2=NN(C(=O)CCCC(=O)O)C(c3ccc4c(c3)OCO4)C2)cc1` (centres undefined): -16.6% (inactive). The same measure for `O=C(NC(=S)NCCc1ccc(Cl)cc1)c1ccco1`: -7.7% (inactive); for `COc1ccc2nc(/N=C/c3c(C)[nH]n(-c4ccc(C)cc4C)c3=O)sc2c1`: 23% (active); for `C=CCn1c(-c2cc(-c3ccc(C)cc3)nc3ccccc23)n[nH]c1=S`: -9.8% (inactive).

Consider `Cc1ccccc1NC1=C/C(=N\S(=O)(=O)c2ccc(C(=O)O)cc2)c2ccccc2C1=O`, for which the activity change, less the hit threshold is 10% (active).

With `Nc1nonc1-n1nnc(C(=O)N/N=C/c2cccc(Cl)c2Cl)c1CN1CCCC1`, the activity change, less the hit threshold is -9.3% (inactive). In the case of `O=C(CCC(=O)N1CCN(S(=O)(=O)c2ccccc2)CC1)c1cccs1`, the activity change, less the hit threshold is -13.6% (inactive). `O=C(O)c1ccc(N=NNc2cccc([N+](=O)[O-])c2)cc1`: the activity change, less the hit threshold is 2.2% (active). Regarding `CCCOc1ccc(C(=O)NNC(=S)NC(=O)c2cccs2)cc1`, the activity change, less the hit threshold is -34.1% (inactive). In the case of `Cc1csc(NC(=O)c2cc3c(s2)CCCC3)n1`, the activity change, less the hit threshold was 17.9% (active). The same measure for `CCCN1CCC(NC(=O)CC2C(=O)NCCN2Cc2cccc(OC)c2)CC1` (centres undefined): -17.9% (inactive); for `c1ccc(-c2ccc(-c3ccncn3)cc2)cc1`: -16.2% (inactive); for `CCOc1ccccc1NC(=O)C(=O)CC(=O)c1ccc(OC)cc1`: -5.2% (inactive).

With `CCOc1ccc(N)c(SSc2cc(OCC)ccc2N)c1`, the activity change, less the hit threshold was -17% (inactive). In the case of `CCCCNC(=O)N1CCCC(C(=O)c2cc(C)c(OC)c(C)c2)C1` (centres undefined), the activity change, less the hit threshold was -22.8% (inactive).

As for `CCN(CC)C(=S)NC(=O)c1ccc(F)cc1`, the activity change, less the hit threshold is -10.2% (inactive). The same measure for `O=C(COC(=O)/C=C/c1ccc2c(c1)OCO2)NC1CC1`: -11.4% (inactive); for `Oc1c(Br)cc(Cl)cc1C=Nc1ccccc1Br`: 28.2% (active).

For the compound `OC(CNCCc1ccc(C(F)(F)F)cc1)COc1cccc2ccccc12` (centres undefined), the activity change, less the hit threshold is -39.6% (inactive). `CC(C)(C)c1nc(SCC(=O)N2CCCC2)c2ccccc2n1`: the activity change, less the hit threshold is -0.3% (inactive).

Take `CC1Cc2ccccc2N1C(=S)NC(=O)c1ccc(Cl)cc1Cl` (centres undefined): the activity change, less the hit threshold is 52.5% (active). The same measure for `CC(=O)c1cc(N2CCC(C(=O)O)CC2)ccc1[N+](=O)[O-]`: -24.9% (inactive); for `O=C(Nc1ccccc1C(=O)O)c1ccc(NC(=O)C2CC2)cc1`: -20.5% (inactive); for `COc1ccc(-c2csc(NC(=S)NC(=O)c3cccs3)n2)cc1Br`: -20.8% (inactive). The same measure for `Cc1ccc(-c2nc(N)s[n+]2-c2ccccc2)cc1`: 11.3% (active); for `CC(O)C(NS(=O)(=O)c1ccc(Cl)cc1)C(=O)OCc1cc([N+](=O)[O-])cc2c1OCOC2` (centres undefined): -18.1% (inactive).

As to `COc1ccc(-c2csc(NC(=S)NC(=O)c3ccco3)n2)cc1`, the activity change, less the hit threshold is -0.4% (inactive). `CCOc1ccc2[nH]cc(S(=O)(=O)c3ccc(F)cc3)c(=O)c2c1`: the activity change, less the hit threshold was -19.1% (inactive). The figure for `Cc1cc(F)ccc1NC(=O)C1CCN(C(=O)Nc2ccccc2)CC1` is -20.3% (inactive).

For the compound `Cn1ccnc1C(O)c1cccc(OCc2ccccc2)c1` (centres undefined), the activity change, less the hit threshold was -25.3% (inactive). For `COC(=O)c1c(NS(=O)(=O)c2ccc3ccccc3c2)sc2c1CCCC2`, the activity change, less the hit threshold is -15.5% (inactive). For `O=C(OCCNc1ccc(C(F)(F)F)cc1[N+](=O)[O-])c1cc2ccccc2oc1=O`, the activity change, less the hit threshold was -14.3% (inactive).

As to `CC(=O)Cn1c(=O)c2c(nc3n2CCCN3Cc2ccccc2)n(C)c1=O`, the activity change, less the hit threshold was -11.9% (inactive).

As to `O=c1c2ccccc2[nH]c(=S)n1CCc1ccccc1`, the activity change, less the hit threshold was 10.3% (active). The same measure for `Clc1cccc(OCCCN2CCCC2)c1Cl`: -9.5% (inactive); for `COCCn1cnc2c1c(=O)n(CC#N)c(=O)n2Cc1ccccc1`: -22% (inactive). The same measure for `Cc1ccccc1-c1nnn(CC(=O)NCc2ccc3c(c2)OCO3)n1`: -24.5% (inactive); for `COc1ccc(NC(=O)CCN2C(=O)C3C4C=CC(C4)C3C2=O)cc1` (centres undefined): -21.1% (inactive); for `CCOC(=O)c1c(NS(=O)(=O)Cc2ccccc2)sc2c1CCCC2`: 32.5% (active).

For the compound `C/C(=N\NC(=O)c1ccc(Cl)cc1)c1ccc(Br)s1`, the activity change, less the hit threshold was -6.9% (inactive). The same measure for `Cc1ccccc1NC(=O)CC1S/C(=N/c2nccs2)N(C)C1=O` (centres undefined): -17.1% (inactive); for `CC(Oc1ccc(Cl)cc1Cl)C(=O)NC(=S)N1CCc2ccccc21` (centres undefined): 24.1% (active); for `CNC(=O)CSc1nnc(-c2ccco2)n1-c1ccc(C)cc1`: -16.3% (inactive). The figure for `S=c1[nH]nc(-c2ccco2)n1/N=C/C(Cl)=C/c1ccccc1` is -17.6% (inactive); for `CCCCCC(=O)NNC(=S)NC(=O)c1ccc([N+](=O)[O-])cc1` it is -31.9% (inactive). The same measure for `O=C(N/N=C/c1ccc(-c2ccccc2)o1)c1ccccc1O`: -5.7% (inactive); for `CCOC(=O)c1sc(=S)n2c1[nH]c(=O)c1ccc(C(=O)OC)cc12`: 79.4% (active); for `Cc1ccc(-c2csc3nc[nH]c(=S)c23)cc1`: 41% (active). With `Cc1ccc(N/C=C/C(=O)c2cccs2)cc1`, the activity change, less the hit threshold is -18% (inactive).

Consider `Cc1c(C)n(CCN(C)C)c2ccc(C(=O)OCCN(C)C)cc12`, for which the activity change, less the hit threshold is -12.7% (inactive). `NC(=O)Cn1c2[n+](c3ccccc31)CC(O)CS2` (centres undefined): the activity change, less the hit threshold is -19.2% (inactive).

As for `CC(C)(C)C1(O)CC(C(F)(F)F)=NN1C(=O)Cc1ccc([N+](=O)[O-])cc1` (centres undefined), the activity change, less the hit threshold is -20.8% (inactive). In the case of `Cc1cc(=O)[nH]c(SCC(=O)NC2CCCCC2)n1`, the activity change, less the hit threshold is -14.4% (inactive). The figure for `Cc1ccc(C(=C2C3C=CC2C2C(=O)NC(=O)C32)c2ccc(C)cc2)cc1` (centres undefined) is -17.1% (inactive); for `C=CCNC(=O)COc1ccc(Oc2ccccc2)cc1` it is -6.4% (inactive). The same measure for `CC(C)Oc1ccc(CNC(=O)C2CCN(C(=O)N3CCOc4ccccc43)CC2)cc1`: -20.2% (inactive).

On to `Cn1c(=O)c2sc3c(c2n(CC(=O)Nc2ccccc2)c1=O)COC(C)(C)C3`, for which the activity change, less the hit threshold was -11.1% (inactive). The figure for `CCCCNC(=O)CC(NS(=O)(=O)c1ccc(C)cc1)c1ccco1` (centres undefined) is -14.3% (inactive); for `CSc1nc2c(c(=O)[nH]1)C(c1ccc(Br)cc1)CC(=O)N2` (centres undefined) it is -18.9% (inactive). Turning to `CNC(=O)c1cc(C(=O)c2ccc(F)cc2C(F)(F)F)c[nH]1`, the activity change, less the hit threshold was -11.8% (inactive). With `O=[N+]([O-])c1ccc(Nc2ccc(Cl)cc2)nc1`, the activity change, less the hit threshold was 3.5% (active). The figure for `Nc1nc2c(s1)CCCCCCCCCC2` is -3% (inactive); for `CC(NC(=O)NC1CCCCC1)c1ccc2c(c1)OCO2` (centres undefined) it is 51% (active); for `O=C(NC(=S)N1CCN(c2ccccc2)CC1)c1ccccc1` it is 11.4% (active). The same measure for `COC(=O)c1c(NC(=O)c2ccco2)sc2c1C(C(=O)OC)CC2` (centres undefined): -18.3% (inactive); for `Cc1ccc(S(=O)(=O)Nc2ccc(O)c3ccccc23)c(C)c1`: -27% (inactive); for `N=c1sccn1CC(=O)Nc1ccccc1Cc1ccccc1`: -16.3% (inactive).

Turning to `CCC(=O)Nc1cc(=O)[nH]c2ncnn12`, the activity change, less the hit threshold is -13.1% (inactive).

Turning to `CC1CN(C(=S)NC(=O)c2ccc(Cl)cc2)CC(C)O1` (centres undefined), the activity change, less the hit threshold is -3.2% (inactive).

On to `CCCn1c(CC)nc([N+](=O)[O-])c1S(=O)(=O)c1ccccc1`, for which the activity change, less the hit threshold is -4.3% (inactive). The same measure for `CCOC(=O)/C(C)=N/NC(=O)c1cccc([N+](=O)[O-])c1`: 5.2% (active); for `CCOC(=O)C1=NN(C(=O)c2ccc(OC)cc2)C(O)(c2ccc(Cl)cc2)C1` (centres undefined): 71.1% (active); for `O=C1N(CN2CCN(Cc3ccccc3)CC2)c2ccccc2C12OCCCO2`: -12.5% (inactive).

As for `Cc1c(C)c2ccc(OCC(=O)N[C@@H](Cc3ccccc3)C(=O)O)cc2oc1=O`, the activity change, less the hit threshold is -10% (inactive). As to `Cc1ccc(S(=O)(=O)N2CCOCC2)cc1NC(=O)COC(=O)c1cccnc1Cl`, the activity change, less the hit threshold was -22.8% (inactive).

Take `COCCNC(=O)CN(C(=O)c1ccc(N2CCCC2)nc1)c1ccccc1`: the activity change, less the hit threshold was -18.5% (inactive). With `Cc1cccc(C(=O)NC(=S)N(C)C2CCCCC2)c1`, the activity change, less the hit threshold is 18.5% (active). As to `CCOc1ccccc1NC(=S)NC(=O)c1ccco1`, the activity change, less the hit threshold was -5.9% (inactive). The same measure for `Oc1c(Cl)cc(Cl)cc1Sc1cc(Cl)cc(Cl)c1O`: -1.7% (inactive); for `C/C(=N\NC(=O)c1cc2ccccc2cc1O)c1cc2ccccc2o1`: 82% (active). Turning to `Cc1cc(=O)[nH]c(N/N=C2/CCCC/C2=C\c2ccccc2)n1`, the activity change, less the hit threshold was -11.4% (inactive). The figure for `Cc1cc(-c2ccccc2)[nH]c(=O)c1S(=O)(=O)c1ccccc1` is -13% (inactive); for `COc1ccc2[nH]c3c(=O)n(CCN4CCOCC4)cnc3c2c1` it is -15.3% (inactive); for `C/C(CC(=O)Nc1ccccn1)=N\NC(=O)C(=O)Nc1cccc(Cl)c1C` it is 1.1% (active). The figure for `CCC1(c2ccc(Cl)cc2)NC(=S)N(c2ccc(C)c(C)c2)N1` (centres undefined) is 101% (active). Consider `COC(=O)c1cccc(/C=N/NC(N)=S)c1O`, for which the activity change, less the hit threshold was -2.4% (inactive). The figure for `Cc1onc(-c2ccccc2)c1C(=O)NC(=S)Nc1sc2c(c1C#N)CCC(C)C2` (centres undefined) is -3.3% (inactive). The figure for `CCOC(=O)c1c(/N=C/C2=C(O)CCCC2=O)sc2c1CCCC2` is -20.8% (inactive). With `COc1ccc(-c2cc(C(=O)Nc3ccccc3SC)no2)cc1`, the activity change, less the hit threshold is -15.3% (inactive). The figure for `COc1cc(C(=O)NCCNc2nc3cc(C)ccc3cc2C#N)cc(OC)c1OC` is -18.4% (inactive); for `COc1ccc(-n2c(=S)[nH]c3ccccc3c2=S)cc1` it is -7.3% (inactive); for `CCC1(c2ccccc2)NC(=S)N(c2ccc(C)c(C)c2)N1` (centres undefined) it is 111% (active).

For the compound `O=C(NCc1cccnc1)Nc1ccc2c(c1)OCO2`, the activity change, less the hit threshold is -26% (inactive).

In the case of `CCC1=NN(C(=O)c2ccc(Cl)cc2)C(O)(c2ccccc2)C1` (centres undefined), the activity change, less the hit threshold is -23.9% (inactive). For the compound `O=c1[nH]c2ccccc2nc1C(F)(F)C(F)F`, the activity change, less the hit threshold is -16.2% (inactive).
